In the library only some 2.8% were active in any assay of this set; here they are far more common.
GLS inhibitor: qHTS for Inhibitors of Glutaminase (GLS); Glutaminase kidney isoform, mitochondrial (Homo sapiens), O94925; GLS enzymatic activity, qHTS titration; Potency, µM (titrated, usually from 45.5 µM), for the others: top-dose activity change, negative = inhibition, actives largely listed as inhibitors; 0.21% of 410,000 active; further: potency means the concentration at half of the fitted maximal effect; on the % scale 0 is the no-effect control and ±100 the full control effect
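Read-out is an Amplex red fluorescence increase coupled through glutamate oxidase and HRP, measured before and after 30 min room-temperature incubation. hKGA is in 45 mM KH2PO4 (pH 8.2) with 0.02% Tween-20; glutamine added as 1mM solution.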
GLP-1R inv ag: qHTS of GLP-1 Receptor Inverse Agonists (Inhibition Mode). HEK293 GLP-1R CRE-luciferase, luminescence, 24 h; GLP-1R form is constitutively active. Potency, µM (highest dose often 38.3 µM), for inactives: top-dose activity change, negative = inhibition, usual class: inhibitors. 1.6% of 410,000 active; further: potency means the concentration at half of the fitted maximal effect; on the % scale 0 is the no-effect control and ±100 the full control effect; nearly all actives have a fitted effect of over 55% in size
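Inverse agonists were sought by their lowering of basal cAMP reporter luciferase output in HEK293 cells stably carrying constitutively active human GLP-1R, after 24 h compound treatment.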
KCNH2 WT inh: qHTS for Inhibitors of KCHN2 3.1: Wildtype qHTS. Voltage-gated inwardly rectifying potassium channel KCNH2 (Homo sapiens), Q12809. U2OS, BacMam KCNH2, thallium flux FluxOr; active compounds read low. activity change, % at 1.84 µM. 0.37% of 340,000 active. AID 720551, 2013;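 active means maximum activity change below -70%; inconclusive means maximum activity change between -70% and -50%; inactive means maximum activity change above -50%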; further: on the % scale 0 is the no-effect control and ±100 the full control effect
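U2OS cells transduced with wild-type KCNH2 virus are loaded with FluxOr dye for 45 min, and thallium flux is measured in kinetic reads before and after stimulation buffer. Rate constants are normalized to DMSO controls.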
GLP1R ag: qHTS of GLP-1 Receptor Agonists | AID 624172, 2012 | Glucagon-like peptide 1 receptor (Homo sapiens), P43220 | HEK293 GLP-1R CRE-luciferase, luminescence, 4-6 h; cells express a hypersensitive GLP-1R form | Potency, µM (titrated, usually from 45.6 µM), without a hit: top-dose activation, actives largely listed as activators | 0.007% of 380,000 active; further: potency means the concentration at half of the fitted maximal effect; % of control where 0% means no effect
KCNH2 3.1 inh: qHTS for Inhibitors of KCHN2 3.1: Mutant qHTS. U2OS KCNH2 3.1, thallium flux FluxOr; active compounds read low. AID 720553, 2013. Potassium voltage-gated channel subfamily H member 2, brain isoform KCNH2 3.1 (human). activity change, % (tested at about 1.8 µM). 0.95% of 340,000 active;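 active means maximum activity change below -70%; inconclusive means maximum activity change from -70% to -50%; inactive means maximum activity change above -50%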;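 further: thallium influx rate constant from kinetic fluorescence after stimulation buffer; on the % scale 0 is the no-effect control and ±100 the full control effect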
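Thallium flux via FluxOr fluorescence (Red40 quencher, 45 min loading) in U2OS cells virally expressing the KCNH2 3.1 isoform (1.77 x 10^8 /mL virus, overnight at 37 C). Rate constants from 2-min kinetic reads post-stimulation, normalised to positive and negative controls.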
HEK293 tox: qHTS of GLP-1 Receptor Inverse Agonists: Cytotox Screen; 0.13% of 410,000 active; HEK293 cAMP-luciferase reporter cells, luminescence, 24 h; Potency, µM (doses to about 38.3 µM), inactives show at the top dose activity change, negative = inhibition, usual class: inhibitors;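 further: loss of luciferase light is scored as toxicity; potency means the concentration at half of the fitted maximal effect; on the % scale 0 is the no-effect control and ±100 the full control effect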
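Compound-treated cells are incubated 24 hr at 37 deg C under 5% CO2 after a 12 hour attachment period, then luciferase detection reagent is added and luminescence is measured following 12 min at room temperature; lowered signal indicates toxicity.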
* marks the source's active call; other numbers are inactive results; i = inactive; ? = inconclusive; · = not tested or not shown. Unless noted, the call rests on the fitted dose curve; in most records, active means well fitted curve in the direction sought with a large enough effect; inconclusive means small, poorly fitted or top-dose-only effect, or another doubt; inactive means no such curve, though single readings can be large; an effect the other way counts as inactive or inconclusive.

SMILES | GLS inhibitor | GLP-1R inv ag | KCNH2 WT inh | GLP1R ag | KCNH2 3.1 inh | HEK293 tox
O=C(CCNS(=O)(=O)c1ccc(OC(F)(F)F)cc1)Nc1cccc(S(=O)(=O)N2CCCC2)c1 | 1% | 10µM* | 1 | -3% | 16 | 4%
CCc1ccc(C2=NN(CCC(=O)NCCc3ccccc3)C(=O)CC2)cc1 | 3% | -9% | · | · | · | -12%
Cc1ccc(Cl)cc1N1CCN(C(=O)COc2ccc3c(c2)CCC3)CC1 | 3% | 10µM* | i | 20% | -10 | 3%
COc1ccc(C(=O)N/N=C/c2ccc(OC)c(COc3ccc(F)cc3)c2)cc1 | 11% | 10µM* | 13 | -28% | -45 | 4%
Cc1cc(C)n(-c2nc(SCCN(C)C)c3c4c(sc3n2)COC(C)(C)C4)n1 | 4% | ? | ? | 0% | -137* | ?
CCN(CC)CCN(C(=O)c1cc2ccccc2cc1OC)c1nc2ccc(F)cc2s1 | 0% | 5µM* | -8 | -6% | -28 | -26%
CCOc1cccc(C(=O)Nc2ccc3oc(Cc4ccc(Cl)cc4)nc3c2)c1 | 11% | 2.2µM* | -9 | -3% | -13 | -29%
CNC(=S)N1N=C(c2ccc(Br)cc2)CC1c1ccc(OC)cc1 (centres undefined) | 17% | ? | -12 | 1% | -35 | -9%
O=C(Nc1nc2ccccc2[nH]1)c1cc(F)cc(F)c1 | -6% | 1% | 7 | 11% | 3 | -12%
Cc1ccc(Cl)cc1NC(=O)CN1C(=O)CSc2ccc(S(=O)(=O)N3CCCC3)cc21 | -7% | -19% | · | · | · | -6%
O=C(NC1CCCC1)C(c1ccsc1)N(C(=O)Cc1cccs1)c1ccc(F)cc1 (centres undefined) | 0% | 17% | -7 | 4% | -76* | 5%
CSc1ncccc1C(=O)Nc1ccc2c(c1)OCCO2 | 1% | 5% | 7 | -1% | 7 | -10%
CC(C)C[C@H](NC(=O)c1nc[nH]c1C(=O)N1CCNCC1)C(=O)OCc1ccccc1 | 1% | -7% | -12 | -6% | -5 | 4%
COc1ccccc1CNC(=O)c1nnn(CC(=O)Nc2c(C)cccc2C)c1N | -11% | 6% | · | · | · | 21%
Cc1ccc(NC(=O)CSc2nnc(-c3cc4occc4n3C)n2-c2ccccc2C)c(Cl)c1 | -4% | 1% | · | · | · | -1%
O=C(NCc1nc2ccccc2[nH]1)C1=C[C@@H](c2ccccc2)C[C@@H](OCCCCO)O1 | 15% | 10% | 36 | -3% | -17 | 11%
COc1cc(CN2CCC(CO)(CCOc3ccccc3)CC2)cc(OC)c1 | 0% | ? | 19 | 11% | ? | -9%
CCCN1CCC(=O)N([C@H](CSc2ccc(OC)cc2)Cc2ccccc2)CC1 | -11% | ? | 7 | 1% | -101* | -11%
CCCCCCCCN1C(=O)[C@H](CC(=O)NCCc2ccccc2OC)C[C@@]2(C(=O)OCC)CCC=C12 | · | 13µM* | · | · | · | -14%
O=C(c1ccco1)N1CCN(C(=O)C2CCCc3c2[nH]c2ccc(Cl)cc32)CC1 (centres undefined) | 8% | 5µM* | 5 | 0% | -11 | -3%

Compound activity deposited in PubChem BioAssay by National Center for Advancing Translational Sciences (NCATS).
